# High-throughput results as filed in PubChem BioAssay.
# The list is not random: actives were taken first. Their share in the collection is about 1.5%.
# Mtb MenB inh: inhibitors of Mycobacterium tuberculosis MenB enzyme. P9WNP5. MenB enzyme assay, absorbance read-out. inhibition, % (test concentration not listed). actives 0.43% (n = 100,000). AID 540299; in the data active means inhibition above about 21%, passing the limit was not always enough
# MbtI inh: inhibitors of Mycobacterium tuberculosis siderophore enzyme MbtI | P9WFX0 | purified MbtI enzyme, fluorescence intensity read-out | inhibition, % (test concentration not listed) | actives 0.89% (n = 100,000) | AID 493033; in the data active means inhibition mostly above about 56%, no sharp cut-off; inactive means mostly below about 77%
# Polio RdRp inh: poliovirus RNA polymerase inhibition | P03300 | poliovirus polymerase elongation, fluorescence polarization; hits give low values | % elongation, % (compound at 16.7 µg/mL) | actives 0.66% (n = 150,000) | AID 588519; in the data active means % elongation below about 90%
# AID504770: E. coli YBA685 growth inhibition, screen for V. cholerae RctB inhibitors. E. coli YBA685 rctB-dependent plasmid, OD600 growth, 3 h; hits give low values. z-score (concentration not given with the values). actives 0.27% (n = 130,000). AID 504770; in the data active means z-score below about -2, passing the limit was not always enough
# Starred values were filed as active, the others as inactive; · = no result shown.
SMILES,Mtb MenB inh,MbtI inh,Polio RdRp inh,AID504770
O=C1C(Sc2ncn[nH]2)=C/C(=N/S(=O)(=O)c2ccc(F)cc2)c2ccccc21,-6,98,88*,-1.2
Cc1ccc(NC(=O)CCC(=O)c2cccs2)cc1,-6,-7,102,-1.1
CCn1ccc2cc(S(=O)(=O)N3CCCN(C(=O)Nc4cccc(Cl)c4)CC3)ccc21,·,·,108,·
CSc1s[nH]c(=O)c1C#N,9,·,86*,-1
CC(C)CCN1COc2ccc3c4c(oc3c2C1)C(=O)c1ccccc1C4=O,-1,3,92,-0.3
COc1ccc(N2CCN(/C=C3\C(=O)N(c4ccc(C)cc4)C(=O)c4ccccc43)CC2)cc1,-23,52,97,-0.4
CCOc1ccc(-c2c(=O)n(O)c3ccccc3[n+]2[O-])cc1,-142,87*,99,1.9
CN(C)[C@@H]1C(=O)C(C(N)=O)=C(O)[C@@]2(O)C(=O)C3=C(O)c4c(O)cccc4[C@@](C)(O)[C@H]3[C@H](O)[C@@H]12,-27,-12,100,-3.9*
CC(C)c1ccc2c(c1)NC(c1ccncc1)=NC(c1cccs1)=N2,·,·,110,·
N#Cc1ccc(Sc2ccc(C#N)c(C#N)c2)cc1C#N,-53,100*,100,-0.85
O=S(=O)(NC1CC1)c1ccc(S(=O)(=O)N2CCC3(CC2)OCCO3)cc1,-8,-12,102,-0.7
CC1=NOC(=O)/C1=C/c1ccc(O)cc1,-38,92*,99,-1.9
O=C(CC1Sc2ncnn2C1=O)Nc1ccc(Br)cc1 (stereo not given),·,99*,·,1.7
Cc1cc(C(=O)O)no1,32*,3,101,0.05
COc1cc(OC)c(N(C)C(=O)Cn2ncc3c(=O)oc4ccccc4c32)cc1Cl,·,·,107,·
Cc1ccc(S(=O)(=O)N[C@@H](Cc2ccccc2)C(=O)CCl)cc1,-14,64*,102,·
Cc1ccnc(NS(=O)(=O)c2ccc(NC(=O)c3ccc(C)c(C)c3)cc2)n1,·,·,107,·
NS(=O)(=O)c1ccc(NC(=O)CCC(=O)Nc2ccc(S(N)(=O)=O)cc2)cc1,-20,6,102,-0.25
Cc1ccc(-c2csc3nnc(SCC(N)=O)n23)cc1,37*,4,102,1.1
CCCCn1nc(NC(=O)c2cccc(Cl)c2)c2cc3ccc(C)cc3nc21,·,·,118,·
O=C1Nc2ccccc2/C1=N\N1C(=O)/C(=C/c2ccccc2)N=C1c1ccccc1,-57,·,88*,-1.1
Cn1c2c(c(=O)n(C)c1=O)C(c1ccccc1)C(C#N)=C(N)O2 (stereo not given),-19,·,85*,-2.3
Cc1ccc(C2=NNC(c3cccs3)S2)cc1 (stereo not given),-3,·,72*,0.9
Cc1cccc(C(=O)NCc2n[nH]c(=S)n2-c2ccccc2)c1,2,58*,102,1.6
O=C(NCc1ccccc1)/C(=C\c1ccccc1)NC(=O)c1ccccc1,-13,-8,104,-0.1
SMILES,Mtb MenB inh,MbtI inh,Polio RdRp inh,AID504770
CCOC(=O)c1c(-c2ccccc2)csc1NC(=O)c1cc(-c2ccc(Br)cc2)on1,·,·,78*,·
Cc1ccc(C(=O)Sc2nnc3ccccn23)cc1,·,60,101,0.95
COCc1[nH]c(=S)[nH]c(=O)c1Cc1c(F)cccc1Cl,-28,26,105,1.6
O=C1C(c2cc(Cl)cc(Cl)c2)=C(O)c2ccccc21,-32,89*,98,0.45
Cc1ncc(CSc2nc3ccc(C(F)(F)F)cc3[nH]2)c(CO)c1O,-11,-4,101,-1.2
COc1ccc2c(c1)cc1n2CCN=C1N,-5,·,89*,-1.3
O=C(O)c1ccc(C2Nc3ccccc3C3C=CCC32)cc1 (stereo not given),-18,·,59*,2.5
CCCCN(C)C(=O)C1CCN(Cc2ccc(OCC)cc2)CC1,3,·,45*,-0.15
CCOC(=O)c1c(NC(=O)c2noc3c2CC(C(C)(C)C)CC3)sc2c1CCCC2 (stereo not given),·,·,76*,·
CCOC(=O)CCc1c(CC(=O)OCC)c[nH]c1/C=N/O,-21,-9,50*,-0.25
COc1ccc2c(c1)C1(NNc3ccccc3O1)C(=O)N2 (stereo not given),-133,62,120,-11*
Cn1c(SCC(=O)O)nc2ccccc21,37*,6,102,1.9
CN(C)C(=S)Nc1ccc2c(c1)OCO2,-38,92*,102,1.6
Cc1ccc(C(N)=S)c(=O)[nH]1,-55,173,85*,-0.2
c1ccc(-c2cccc(-c3ccccn3)n2)nc1,·,6,113,-1.4
C1CCN(SN2CCCCC2)CC1,-67,·,78*,-0.4
CC(C(=O)N1CCCC1)N1CCN(c2ccc(F)cc2)CC1 (stereo not given),41*,-4,98,-0.05
CC1CCN(C(=S)c2ccc(O)cc2)CC1,-12,99*,100,-1
O=S1OCC(COc2cccc3ccccc23)O1 (stereo not given),-12,·,76*,-0.85
